High-throughput results: PubChem BioAssay, National Center for Advancing Translational Sciences (NCATS)
MARV entry inh: qHTS for inhibitors of binding or entry into cells for Marburg Virus. Potency, µM (titrated, usually from 37.8 µM), inactives show at the highest dose activity change, negative = inhibition, hits mostly inhibitors. 300,000 compounds, 1.8% hits. Marburg virus pseudotyped entry inhibition, cell reporter. AID 540276, 2011; calls by dose curve; tested in HEK293 cells; note: potency is the fitted concentration of half-maximal effect; % is set by controls: 0 for no effect and ±100 for the full control effect
Shiga inhibitor: A qHTS for Small Molecule Inhibitors of Shiga Toxin | inhibition, % at 38.7 µM | Vero cells, Shiga toxin protein synthesis inhibition reporter | 290,000 compounds, 9.2% hits; in the data active = inhibition mostly above about 28%, no sharp cut-off; inactive = mostly below about 43%; note: 0% is about no effect
LASV entry inh: qHTS for Inhibitors of binding or entry into cells for Lassa Virus; Lassa virus pseudotype entry inhibition, cell reporter; Potency, µM (doses to about 37.9 µM), without a hit: at the highest dose activity change, negative = inhibition, most hits filed as inhibitors; 300,000 compounds, 1.2% hits; calls by dose curve; tested in HEK293 cells; note: potency is the fitted concentration of half-maximal effect; % is set by controls: 0 for no effect and ±100 for the full control effect; nearly all actives have a fitted effect of over 50% in size
Pf growth 96h: Primary qHTS for delayed death inhibitors of the malarial parasite plastid, 96 hour incubation. Potency, µM (top dose mostly 28.7 µM), inactives show at the top dose activity change, negative = inhibition, hits mostly inhibitors. P. falciparum luciferase reporter growth, 96 h. 320,000 compounds, 6.9% hits; note: potency is the fitted concentration of half-maximal effect; % is set by controls: 0 for no effect and ±100 for the full control effect
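Cell-based qHTS: luciferase-tagged P. falciparum in erythrocytes (2% hematocrit, 0.05% parasitemia final) incubated with compounds for 96 hours, 37 C, 5% CO2; luciferase detection reagent then added and luminescence measured.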
Cycloheximide cs: Cycloheximide Counterscreen for Small Molecule Inhibitors of Shiga Toxin. max response, %. 300,000 compounds, 12% hits. cell reporter, cycloheximide protein synthesis inhibition counterscreen; in the data active = max response mostly above about 13%, no sharp cut-off; inactive = mostly below about 14%; note: read at 38.3 µM for the half of the compounds with a filed dose; 0% is about no effect
Pf growth 48h: Primary qHTS for delayed death inhibitors of the malarial parasite plastid, 48 hour incubation; P. falciparum luciferase growth in erythrocytes, 48 h; Potency, µM (highest dose often 28.7 µM), without a hit: top-dose activity change, negative = inhibition, most hits filed as inhibitors; 310,000 compounds, 5.9% hits; AID 504832, 2011; note: potency is the fitted concentration of half-maximal effect; % is set by controls: 0 for no effect and ±100 for the full control effect
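Luminescence readout; reporter = integrated firefly luciferase in P. falciparum. RBC culture at 2% hematocrit, 0.1% parasitemia final, 37 C/5% CO2; decreased signal taken as growth inhibition.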
* hit, by the source's call; i = inactive; ? = inconclusive; . = not tested or not shown; [ ] = dose if it differs, or a comment. Compounds with a hit are over-represented: about 19% of the library has one in this group of screens. Unless noted, calls come from the whole dose curve; as a rule, active = well fitted inhibition curve with a large enough effect; inconclusive = small, poorly fitted or top-dose-only effect, or another doubt; inactive = no such curve, though single readings can be large or run the other way.

SMILES	MARV entry inh	Shiga inhibitor	LASV entry inh	Pf growth 96h	Cycloheximide cs	Pf growth 48h
c1nc(N2CCC3(CC2)OCCO3)c2[nH]cnc2n1	2%	-9	2%	?	1	20%
COc1ccc(OCCCC(=O)Nc2nc(C)c(C(C)=O)s2)cc1	1%[46.1 µM]	24	?	i	-2	21%
c1ccc(-c2csc3ncnc(N4CCOCC4)c23)cc1	-3%[46.1 µM]	-8	-16%	32%	2	-4%
CCc1ccc(NC(=O)[C@H](NC(=O)[C@@H]2Cc3ccccc3CN2)c2ccccc2)cc1	.	19	.	?	28*	-19%
Cc1ccc(S(=O)(=O)N2CCC(=O)N(C(COCc3cccc(Cl)c3)Cc3ccccc3)CC2)cc1 (stereo not given)	?	9	?	10µM*	-1	8.3µM*
COc1ccc(CCNCc2ccc3c(c2)n(C)c(=O)n3C)cc1OC	-11%[46.1 µM]	.	-11%[46.1 µM]	.	.	.
CCOc1ccc(-n2c(SCC(N)=O)nc3c(c2=O)SCC3)cc1	5%	17	-1%	-30%	-1	8.3µM*
CN(C)CCN(C(=O)c1ccc(N2C(=O)CCC2=O)cc1)c1nc2cc3c(cc2s1)OCCO3	.	60*	.	0%	38*	100%
C=CCNC(=S)Nc1cc(C)ccn1	5%[14.2 µM]	21	-2%	4%	18	?
O=C(N/N=C/c1ccccn1)c1cc(C2CC2)[nH]n1	?	111*	-27%[46.1 µM]	13%	38*	264%
CCN(CC)C(=O)CSc1nc(N)c(C#N)c(-c2cccs2)c1C#N	?	-8	-24%	?	-4	?
COCC(=O)N/N=C\c1ccc(OC/C=C/c2ccccc2)c(OC)c1	-28%	-4	?	-3%	-2	4.7µM*
Cc1c(C)c2cc(Cl)c(OCC(=O)N3C[C@H]4C[C@@H](C3)c3cccc(=O)n3C4)cc2oc1=O	.	-2	.	-1%	-4	-4%
COc1cc(NC(=S)N2CCC(C(O)(c3ccccc3)c3ccccc3)CC2)cc(OC)c1	?	-7	?	2.1µM*	2	0%
O=C(CN1CCCCC1)Nc1nnc(-c2ccc([N+](=O)[O-])cc2)s1	17%	56	?	101%	21*	-63%
CC(C)C(=O)NNC(=O)c1c(O)c2ccccc2[nH]c1=O	.	3	.	?	-2	12µM*
C/C(CC(=O)NC12CC3CC(CC(C3)C1)C2)=N\NC(=O)Cc1cccs1	?	13	-11%	?	12	12%
Brc1ccc(-c2nc(-c3ccncc3)no2)o1	14%	64*	?	?	24*	114%
CCCCOc1ccc(N(CC(=O)NC2CCCCC2)C(=O)c2snc(C(N)=O)c2N)cc1	?	-5	?	-13%	3	5%
Cc1noc(C)c1/C=N/Nc1ccccn1	14%[46.1 µM]	43	-1%	-10%	11	115%
COC(=O)c1ccc(NC(=O)CN2CCC(NC(=O)c3ccco3)CC2)cc1	.	1	.	4%	7	-28%
COc1ccc(OC)c(/C=N/NC(=O)c2cc3c(OC)cccc3[nH]2)c1	10µM*	-18	3%	-2%	1	-5%
CC(C)OC(=O)c1c(NC(=O)c2ccco2)sc2c1CCCCC2	23%[46.1 µM]	-3	-7%	20%	13	.
CC(C)(CN1CCCC1)NS(=O)(=O)c1ccc(Cl)cc1	?	-2	?	4%	-5	-22%
O=C(CSc1ncnc2c1sc1ccccc12)Nc1ccc(Br)cc1	?	-6	6%	13µM*	-2	-2%
SMILES	MARV entry inh	Shiga inhibitor	LASV entry inh	Pf growth 96h	Cycloheximide cs	Pf growth 48h
O=c1[nH]c2cc3c(cc2cc1CN(CC1CCCO1)S(=O)(=O)c1ccccc1)OCCO3 (stereo not given)	-20%	-16	-26%	?	2	?
O=C1c2ccc(-c3nc4ccccc4o3)cc2C(=O)N1Cc1ccccc1	12%	.	-1%	.	.	.
CCOC(=O)N1N=C(CC)CC1(O)C(F)(F)F (stereo not given)	16%	12	?	-7%	-2	13%
Cc1ccc(-n2c(-c3ccc(Br)cc3)nc3c(cnn3-c3ccccc3)c2=O)cc1	.	.	-3%[46.1 µM]	.	.	.
O=C(NCCCc1nc2ccccc2n1Cc1cccc(Cl)c1)c1ccco1	?	.	-7%[46.1 µM]	.	.	.
CC[C@@H]1[C@H]2CCCC(=O)N3CC[C@@H](C[C@@H]1OC(=O)Nc1ccccc1)[C@@H]23	.	-15	.	2.3µM*	1	?
O=C(Nc1ccc(OC(F)(F)F)cc1)Nc1cccc([N+](=O)[O-])c1	?	58*	?	?	18*	2.6µM*
O=C(C[n+]1cc(Br)cc(Br)c1)c1ccccc1	-15%[46.1 µM]	-8	0%	0.17µM*	9	13%
COCCCNCC1C(Oc2ccc(Cl)cc2)C(=O)N1c1ccccc1C (stereo not given)	?	-14	-2%	?	-3	?
CCN1CCc2c(sc(NC(=O)c3ccc(S(=O)(=O)N(C)CC4CCCO4)cc3)c2C(N)=O)C1 (stereo not given)	-1%	-13	1%	10µM*	3	?
Cc1ccc(S(=O)(=O)NC(=NCC(=O)O)c2ccccc2)cc1	9%	-8	21%	-25%	-2	-5%
CCCN1CCc2c(sc(NC(=O)c3ccc(S(=O)(=O)N4CCN(C(=O)OCC)CC4)cc3)c2C(N)=O)C1	.	-14	.	?	-3	10µM*
CC(=O)N1CCc2c(sc(NC(=O)C3CCCN3S(=O)(=O)c3cccs3)c2C(N)=O)C1 (stereo not given)	13%	.	2%	?	.	?
Cc1ccccc1Cn1cc(NC(=O)c2cc(-c3ccc(Cl)cc3)on2)cn1	?	.	-18%[46.1 µM]	.	.	.
COc1ccc(/C=N\NC(=O)C2CCCC2)cc1Br	11%[46.1 µM]	-21	18%[46.1 µM]	-20%	-3	5%
CC[C@@H](C)[C@@H](C(=O)N1CCN(C(=O)OC(C)(C)C)CC1)n1cc(CCCCNC(=O)OC(C)(C)C)nn1	.	-6	.	?	2	?
COc1ccccc1C(=O)NC1CCCCCCC1	9%	102*	20%	?	20*	?
COc1cccc(C2Nc3ccc4ccccc4c3C3=C2C(=O)CC(C)(C)C3)c1OCC(=O)O (stereo not given)	.	-9	.	?	1	?
CCOC(=O)c1cnc(-n2nc(C)cc2C)nc1N(C)C	?	48*	16%	.	18*	?
CCOc1ccc(CCNC(=O)Cn2nc(CC)n3c(cc4sccc43)c2=O)cc1	11%[46.1 µM]	.	.	.	.	.
O=C(Nc1nnc(SCC(=O)N2CCCc3ccccc32)s1)c1ccc2ccccc2c1	?	58*	?	-5%	37*	22%
CC(C)N1CCN(S(=O)(=O)c2ccc3ccccc3c2)CC1	.	-15	.	-8%	-1	2%
COC(=O)c1ccc2c(=O)n(CC3CCCO3)c(SCC(=O)Nc3ccc(OC)cc3OC)nc2c1 (stereo not given)	.	39	.	?	-4	6.6µM*
CCN(CC)CCNC(=O)c1cc2c(=O)n(C)c3ccccc3c2s1	?	22	2%[46.1 µM]	19%	-8	-38%
CC(C)CN(Cc1cc(=O)oc2cc3c(cc12)CCCC3)CC(C)C	.	-1	.	?	3	1.3µM*
N#CC1=C(N)SC(N)=C(C#N)C1C1C=CCCC1 (stereo not given)	17%	0	1%	-12%	6	-17%
COc1ccc(C(=O)NCc2ccncc2)cc1S(=O)(=O)NCc1ccc(Cl)cc1	.	.	.	10µM*	.	?
C/C(=N/Nc1ccnc2cc(Cl)ccc12)c1ccc(N)cc1	.	.	.	0.47µM*	.	0.83µM*
